Laboratory results published in PubChem BioAssay AID777 (Sanford-Burnham Center for Chemical Genomics, 2007).
Hit rate of the full screen: of about 96,000 compounds, about 19,000 (20%) were called active. Only a sample is shown. Values without a mark were called inactive.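 Rule for the calls: active = blocking of liver enzyme CYP2C9 beyond about 50% at 5 µM (limit read from the data); inactive = the rest.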

Molecular target: Cytochrome P450 2C9 (Homo sapiens) (UniProt P11712)
Test: blockers of cytochrome P450 2C9 activity – biochemical, luminescence, ADME assay, primary screen (AID 777)
Conditions: CYP2C9 Supersomes, luciferin-H conversion, at 5 µM, hits give high values

Chain of Cytochrome P450 2C9 (Homo sapiens) (P11712 whole entry, looked up): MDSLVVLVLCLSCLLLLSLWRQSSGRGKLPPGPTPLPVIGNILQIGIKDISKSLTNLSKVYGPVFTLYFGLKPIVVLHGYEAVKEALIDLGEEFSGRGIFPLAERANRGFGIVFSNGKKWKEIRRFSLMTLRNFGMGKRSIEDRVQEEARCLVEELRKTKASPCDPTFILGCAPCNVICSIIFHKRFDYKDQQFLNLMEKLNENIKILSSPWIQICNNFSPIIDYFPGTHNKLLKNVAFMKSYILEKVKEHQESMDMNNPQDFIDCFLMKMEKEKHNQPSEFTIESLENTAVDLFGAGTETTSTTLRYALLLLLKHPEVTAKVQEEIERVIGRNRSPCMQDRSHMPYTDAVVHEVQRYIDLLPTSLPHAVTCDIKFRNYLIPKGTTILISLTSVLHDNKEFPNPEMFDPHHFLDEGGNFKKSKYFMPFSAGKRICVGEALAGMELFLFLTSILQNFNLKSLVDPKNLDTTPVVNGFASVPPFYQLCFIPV

SMILES	inhibition
CCOCCCN1C(=O)CN(C2CCCCC2)C(=O)C1c1ccc(OCC)c(OC)c1 (stereo not given)	15.3%
CCC(=O)Nc1cccc(NC(=O)CSc2nnc(-c3ccc(NS(C)(=O)=O)cc3)n2C)c1	51.3% (active)
CCN(CC)C(=O)N1CCN(C(=O)c2ccc(C)cn2)CC1	-1%
O=C(O)c1ccc(COCC(F)(F)F)cc1	-1.6%
CCOC(=O)c1c(CN2CCOCC2)n(-c2ccccc2)c2ccc(O)cc12	38.1%
COC(=O)C(CC(=O)Nc1cc(C)ccc1C)Nc1ccccc1OC (stereo not given)	7.7%
O=C(CSc1c2c(nc3ccc(Cl)cc13)CCCC2)NCc1ccco1	48.3%
CC(=O)c1cc(-c2ccccc2)[nH]c1N1CCCC1	12.9%
Cc1ncn(C23CC4CC(CC(O)(C4)C2)C3)n1	10.7%
CCOc1ccccc1N(CC(=O)NC1CCCCC1)C(=O)CCCC(=O)Nc1ccccn1	79.8% (active)
Cc1ccc(NC(=O)c2ccc(CSc3ncnc4nc[nH]c34)cc2)c(C)c1	-76.5%
COc1ccccc1-n1cnc2cc(NS(=O)(=O)c3ccccc3)ccc21	82.5% (active)
Cn1ccs/c1=N\S(=O)(=O)c1ccc(C(C)(C)C)cc1	67.2% (active)
CC1CC2=C(CC1/C=N/NC(N)=S)C(C)(C)CCC2 (stereo not given)	43.1%
CCOc1ccc(S(=O)(=O)NCC2CCCO2)cc1 (stereo not given)	7.4%
CC(C)(C)c1cc(=O)n2c(nc3ccccc32)[nH]1	52% (active)
CCOC(=O)c1c(NC(=S)NC(=O)c2ccco2)sc2c1CCCC2	0.4%
CCOc1ccccc1Nc1nnc(SCC(=O)Nc2cc(C)on2)s1	7.4%
Cc1nn(Cc2ccc(C(=O)N3N=C(C(F)F)CC3(O)C(F)F)cc2)c(C)c1[N+](=O)[O-] (stereo not given)	25.2%
CCOC(=O)C1=C(C)Nc2sc(C(=O)c3ccc(Br)cc3)c(N)c2C1c1ccc(C(=O)OC)cc1 (stereo not given)	91.9% (active)
CC(=C1C(=O)c2ccccc2C1=O)N1CCN(c2ccccn2)CC1	17.1%
O=C(/C=C/c1cc2c(cc1Br)OCO2)NCc1ccc(Cl)cc1	-6.4%
CC(=O)NC(Cc1ccc(F)cc1)C(=O)O (stereo not given)	6.7%
O=C(c1ccco1)N1CCN(c2cccc(Cl)c2)CC1	17.6%
CCCc1ccc(OCC(=O)NNC(=S)NC(=O)c2ccco2)cc1	65.8% (active)

SMILES	inhibition
COc1ccc(S(=O)(=O)NC2(C(F)(F)F)N=C3SCCN3C2=O)cc1 (stereo not given)	-5.2%
CC1CCCN(c2ccc(C(=O)NCCc3ccccc3)cn2)C1 (stereo not given)	80.7% (active)
Cc1ccccc1CSCC(=O)NC(=O)NC(C)(C)C	62.3% (active)
Cc1cc2c(c(=O)n1C)C(C(C)C)C(C#N)=C(N)O2 (stereo not given)	9.3%
CCOc1ccccc1NC(=O)CCc1ccc(C)o1	-185%
COc1ccc(Cn2c(C)c(C)c(C#N)c2NC(=O)Nc2ccc(F)cc2)cc1	13.6%
COC(=O)c1ccc(C(=O)Nc2cc(Cl)ccc2Cl)cc1NC(=O)c1ccccc1C	-13.7%
Cn1c(=O)[nH]c(=O)c2c1nc(CN(Cc1ccccc1)Cc1ccccc1)n2CCN1CCOCC1	7.6%
COc1ccc(C(c2nnnn2C2CCCCC2)N2CCN(c3ccccc3F)CC2)cc1 (stereo not given)	73.7% (active)
COc1cccc(NC(=O)C2c3cc(OC)c(OC)cc3C(=O)N(C)C2c2cccnc2)c1 (stereo not given)	30.6%
Cc1noc(C)c1C(=O)NC(C)c1ccc2c(c1)OCO2 (stereo not given)	32.6%
CC(=O)NC(C)(C)C1CC=C(C)/C(=N\O)C1 (stereo not given)	-8.6%
COc1ccc(CCNC(=O)CCn2c(=O)oc3ccccc32)cc1OC	8.1%
COc1ccc(NC(=O)c2c(C)oc3c2CCCC3)cc1	15.4%
CC1(C)CC(=O)C(C2=NC(C)(C)Cc3ccccc32)=C(O)C1	5.8%
CCc1ccc2oc(-c3ccc(N)cc3)nc2c1	-59.8%
CCC(C)Sc1nnc(-c2c[nH]c3ccccc23)n1CCOC (stereo not given)	-4.5%
COc1cc(OC)cc(C(=O)NC(=S)N2CCN(c3ccc(C(F)(F)F)cc3[N+](=O)[O-])CC2)c1	13.9%
O=C(COc1ccccc1)NCCc1nc2ccccc2[nH]1	28.6%
COc1ccc(-n2ncc3c(N4CCc5ccccc54)ncnc32)cc1	-29.5%
O=C(OCC(=O)N1CCCC1)c1ccco1	5.6%
CCOc1cc2[nH]c(=S)n(Cc3ccc(C(=O)NCCOC)cc3)c(=O)c2cc1OCC	-7.8%
Oc1c(C(c2ccccn2)N2CCOCC2)ccc2cccnc12 (stereo not given)	-11.4%
Cc1cc(C)c2c(-n3cccc3)c(C(=O)NNS(=O)(=O)c3ccc(F)cc3)sc2n1	98.1% (active)
Cc1ccc(-n2ncc3c(Nc4cccc(C(=O)O)c4)ncnc32)cc1	29.6%

SMILES	inhibition
Cc1onc(-c2ccccc2)c1C(=O)N1CCOCC1	-1.3%
CCOc1cc2[nH]c(=O)n(CCC(=O)NCc3ccc(OC)cc3)c(=O)c2cc1OCC	-2.1%
O=C(O)c1cc(S(=O)(=O)N2CCCCCC2)c(Cl)cc1Cl	22.4%
COC(=O)Cn1cc(C(=O)c2cccs2)c2ccccc21	25.3%
Cc1cc(C)cc(NC(=O)c2cccc(NC(=O)C3C4CC5OC(=O)C3C5C4)c2)c1 (stereo not given)	-1.1%
FC(F)(F)c1cccc(NC(=S)Nc2cccc(Cl)c2)c1	-83%
COc1ccc2c3c(c(=O)oc2c1OCC(=O)C(C)(C)C)CCCC3	25.4%
COc1ccccc1Nc1ncnc2c1oc1ccccc12	19.7%
CCC(C)(C)c1ccc(Oc2ccc(NC(=O)COC(=O)C3=COCCO3)cc2)cc1	76.1% (active)
Cc1ccc(CNC(=O)c2ccccc2CCc2ccccc2)cc1	29.1%
COC(=O)c1cc(NC(=O)C2C3C=CC(C3)C2C(=O)O)cc(C(=O)OC)c1 (stereo not given)	64.3% (active)
CCOC(=O)c1sc2nc(SC)nc(-c3ccccc3)c2c1N	13.3%
NC(=O)N1CCCC1C(=O)Nc1ccc(Cl)c(Cl)c1 (stereo not given)	14.9%
COc1cc(C2C(C(=O)c3ccc(C)o3)=C(O)C(=O)N2CCc2ccccc2)ccc1O (stereo not given)	5.2%
O=S(=O)(NCc1cccnc1)c1ccc(Br)s1	14.7%
O=C(Cn1c(=O)n(Cc2ccco2)c(=O)c2ccccc21)NCC1CCCO1 (stereo not given)	57.3% (active)
CCCCNC(=O)CCn1c(=S)[nH]c2cc3c(cc2c1=O)OCO3	36.3%
NS(=O)(=O)c1cccnc1Nc1cccc(Cl)c1	5.6%
COCCNC(=O)c1onc(CSc2cccc(C)c2)c1C(=O)O	30.2%
O=C(c1cccs1)N1CCN(C(=O)N2CCOCC2)CC1	-2%
COc1ccc2nc(SCC(=O)Nc3c(C)cc(C)cc3C)[nH]c2c1	81.5% (active)
Cc1ccccc1/[N+]([O-])=C/c1ccncc1	12.4%
COc1ccc(C)cc1S(=O)(=O)NCCc1ccccc1	75.9% (active)
Cc1nn(-c2ccccc2)c2c1C(=O)NC(=O)C(C)(C)C2	14.9%
O=C(c1ccc(O)cc1)c1ccc(C(=O)O)c(C(=O)O)c1	-15.8%

SMILES	inhibition
N#CCCN1CCN(S(=O)(=O)c2ccc(S(=O)(=O)N3CCCC3)cc2)CC1	16.2%
COc1ccc(-c2nnco2)cc1OC	-14.9%
CC(C)(C)NC(=O)CN(Cc1cccs1)C(=O)CNS(=O)(=O)c1ccccc1	26.8%
CNC(=O)/C(=C\C=C\c1ccccc1)NC(=O)c1ccc([N+](=O)[O-])cc1	22.2%
O=C(Nc1nc2cc3c(cc2s1)OCCO3)c1cccc(S(=O)(=O)N2CCOCC2)c1	50.9% (active)
Cc1ccc(SCC(=O)NC(=O)NCc2ccco2)c(C)c1	30%
CC1=NN(c2cccc(Cl)c2)C(=O)C12CC(C)=C(C)CS2 (stereo not given)	74.8% (active)
COc1ccc(S(=O)(=O)N2CCC(C(=O)N3CCc4ccccc4C3)CC2)cc1OC	46.2%
Cc1cc(SCC(=O)c2ccccc2)nc(SCC(=O)c2ccccc2)n1	66.3% (active)
C[C@@H](Nc1nc(-c2ccccc2)nc2c1oc1ccccc12)C(=O)O	11.2%
O=C(COc1ccc(F)cc1)N(CC1=CCS(=O)(=O)C1)c1ccccc1	-18.6%
CCCc1ccc(-c2c(C)sc(NC(=O)c3ccnn3C)c2C#N)cc1	43.6%
CCn1c(CSc2ncccn2)nnc1SCC(=O)N1c2ccccc2CC1C (stereo not given)	-1.7%
COc1ccc(NC(=O)C(CC(C)C)NS(=O)(=O)c2ccc3c(c2)CCN3C(C)=O)cc1OC (stereo not given)	7.4%
COc1cccc(-n2cc(C(=O)O)c3ccccc3c2=O)c1	0.5%
CCC(=O)Nc1nc(OC)cc(OC)n1	2.1%
FC(F)(F)c1cccc(-c2cc3ccccc3nc2N2CCCC2)c1	11.5%
CN(C(=O)CSc1nnnn1-c1ccccc1)C1CCCCC1	36.3%
CC(Sc1sc(=S)sc1SC(C)C(=O)O)C(=O)O (stereo not given)	10.2%
CC(=O)Nc1nonc1-c1nc2ccccc2n1Cc1ccccn1	7.4%
COc1ccccc1NC(=O)c1ccc2nc(N3C(=O)CCC3=O)sc2c1	-32%
O=C(CSc1nc(-c2ccco2)cc(C(F)(F)F)n1)N1CCc2ccccc2C1	45.8%
COc1cc2[nH]c(=S)n(Cc3ccc(C)o3)c(=O)c2cc1OC	-0.8%
CCC(C)(C)n1nnnc1C(c1cccs1)N1CCN(c2nc3ccccc3s2)CC1 (stereo not given)	71% (active)
Cc1nn2c(c1-c1ccccc1)N=C(c1ccco1)CC2c1ccccc1 (stereo not given)	63.5% (active)
